Assay results from PubChem BioAssay AID1345083 (National Center for Advancing Translational Sciences (NCATS), 2018).
In all, about 94,000 compounds went through this assay and about 6,200 (6.6%) were called active. Inconclusive results (about 31%) are left out. This is one part of a sample in which actives are shown more often than they occur. A number with no mark means an inactive call. Calls come from the whole dose curve; as a rule, active = well fitted inhibition curve with a large enough effect; inconclusive = small, poorly fitted or top-dose-only effect; inactive = flat fitted curve, though single readings scatter.

experiment: Cytotoxic Profiling in HEK 293 Cell Line of Diverse Libraries Using Quantitative High-Throughput Screening; details: HEK 293 viability, ATP luminescence (CellTiter-Glo), 48-72 h; series mostly up to 115 µM; activity change, negative = cytotoxicity: at the top concentration; note: nearly all actives have a fitted effect of over 60% in size
Summary of the method: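 Luminescence from cellular ATP, measured with CellTiter-Glo, indicates HEK 293 viability. Cells plated at 250 cells/well are treated with compound for 48 or 72 hr at 37 degree Celsius before reagent addition.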
% is set by controls: 0 for no effect and ±100 for the full control effect; potency is the fitted concentration of half-maximal effect.

Row | SMILES | activity change, negative = cytotoxicity | Potency | outcome
1 | COc1ccc(NC(=O)c2cc3c(N(C)Cc4ccccc4)nc(C)cn3n2)cc1F | -23.2% |  | 
2 | CC(=O)Nc1ccc(CN2CCn3c(nnc3-c3ccccc3)C2)cc1 | -4.01% |  | 
3 | Cc1ccc([S+](=O)([O-])N2CCC3(CC2)CC(=O)N(c2ccccc2)c2ccccc2O3)cc1 |  | 25.1 µM (active) | 
4 | O=C(NCc1ccc(F)c(F)c1)C1CCCN(Cc2cccc(-c3cccs3)c2)C1 (configuration not stated) |  | 5.62 µM (active) | 
5 | CCCc1nc(NCC(c2ccccn2)N2CCOCC2)c2cnn(C)c2n1 (configuration not stated) | -0.509% |  | 
6 | COCCc1noc(CC2CCOC3(CCN(C(=O)C4CCCC4)CC3)C2)n1 (configuration not stated) | -15.6% |  | 
7 | O=C(NCCc1ccccc1)c1ccc2oc(-c3cccnc3)nc2c1 | -15.5% |  | 
8 | COC[C@H]1CCCN1Cc1nc(C2(O)CCN(CC3CCCCC3)CC2)cs1 | -24.9% [at 172 µM] |  | 
9 | COc1cccc(CC(=O)NCCC2CCN(C(=O)Nc3ccc(C)cc3)CC2)c1 |  |  | inactive
10 | Cc1nc(-c2ccccc2OC2CN(S(=O)(=O)c3c(C)noc3C)C2)no1 | 3.92% |  | 
11 | COc1ccccc1-c1cc(C(=O)NC2CCCCC2)c2cnn(C)c2n1 | -26.6% |  | 
12 | O=C(c1ccc(Cl)cc1)N1CCCC(n2cc(-c3nc(-c4ccccc4)no3)nn2)C1 (configuration not stated) |  | 35.5 µM (active) | 
13 | Cc1ccc(-c2cc(N3CCC(CNC(=O)c4ccc(N(C)C)cc4)CC3)n[nH]2)cc1 | -2% |  | 
14 | CCOC(=O)c1cccc(NC(=O)c2ccc3c(c2)N(C)C2CCCCN2C3=O)c1 (configuration not stated) |  | 35.5 µM (active) | 
15 | Cc1noc(-c2ccc(OC3CN(C(=O)C4CCOC4)C3)cc2)n1 (configuration not stated) |  |  | inactive
16 | CCNC(=O)[C@@H]1CCCN1[C@@H](C(=O)NC)c1ccccc1OC | 2.6% [at 172 µM] |  | 
17 | CC(=O)c1c(C)nn(CC(=O)N2CCC(c3cc(C(C)C)n[nH]3)CC2)c1C | 2.16% |  | 
18 | Cn1ncc2c(C(=O)Nc3cccc(C(F)(F)F)c3)cc(-c3cccc(C(F)(F)F)c3)nc21 | -31.4% |  | 
19 | O=c1n(CCN2CCN([S+](=O)([O-])c3cccs3)CC2)nc2n1CCCC2 | -2.54% |  | 
20 | COCc1cc(=O)n(CC(=O)Nc2ccc(Cl)cc2)c(N2CCOCC2)n1 | -23.5% |  | 
21 | CCCn1cnc2c1CN(S(=O)(=O)c1ccc(C#N)cc1)[C@H](C(=O)OC)C2 | 3.28% [at 172 µM] |  | 
22 | O=S(=O)(c1ccccc1)N1CCC(CCOc2ccccc2)C1 (configuration not stated) |  | 79.4 µM (active) | 
23 | COc1ccc(CN2CCC3(CC2)CC(=O)c2ccc(Cl)cc2O3)cc1 |  | 39.8 µM (active) | 
24 | NC(=O)c1ccc(OC2CCN(C(=O)c3ccc(F)cc3)CC2)nc1 | -29.6% |  | 
25 | CC(C)c1nc(CCNC(=O)[C@H]2CNC[C@@H](C(=O)N3CCCC3)C2)cs1 | -4.75% |  | 

Row | SMILES | activity change, negative = cytotoxicity | Potency | outcome
26 | COc1ccc(-c2[nH]ncc2CN2CCCC(C(=O)NCc3ccccc3)CCNC(=O)CC2)cc1 (configuration not stated) | -3.9% |  | 
27 | O=C(Cn1cccc1-c1nc(-c2ccc(F)cc2)no1)Nc1cc(F)cc(F)c1 | -13.6% |  | 
28 | COc1cccc(-c2ccnc3nc(Cc4cc(F)cc(F)c4)nn23)c1 |  | 39.8 µM (active) | 
29 | O=[N+]([O-])c1cccc(-c2noc([C@@H]3C[C@@H](O)CN3Cc3cccnc3)n2)c1 | -20% [at 172 µM] |  | 
30 | COc1ccccc1Nc1ccnc(N2CCC(C(=O)NCc3ccc(C(F)(F)F)cc3)CC2)n1 |  | 31.6 µM (active) | 
31 | Cc1noc(C)c1[S+](=O)([O-])N1CC(Oc2ccc(F)c(F)c2)C1 | -8.54% |  | 
32 | CCC(C)NC(=O)Cc1csc2nc(C)c(-c3cc(C)n(-c4ccc(C(C)C)cc4)n3)c(=O)n12 (configuration not stated) | -13.3% |  | 
33 | COc1ccc(CNC[C@H]2O[C@H](Cc3cc(-c4ccc(OC)cc4)on3)CC[C@@H]2O)cc1 |  | 35.5 µM (active) | 
34 | Cc1cccc(NC(=O)Cn2nc3n(c2=O)CCCC3)c1 | -3.69% |  | 
35 | CCOCC(=O)N1[C@@H]2CC[C@H]1CC(NC(=O)c1ccc(F)cc1)C2 (some centres not stated) | 3.15% |  | 
36 | CNC(=O)[C@@H]1CN(Cc2cccc(OC)c2)C[C@H]1CO | -2.57% |  | 
37 | COc1cccc([S+](=O)([O-])N2CCCC3(CC(c4cccc(C(F)(F)F)c4)=NO3)C2)c1 (configuration not stated) | -20.1% |  | 
38 | O=C(NCCn1cccc1-c1nc(-c2ccc3c(c2)OCO3)no1)c1cccc(F)c1 | -25.2% |  | 
39 | COc1ccc2ccc(OCc3nc(C(=O)N4CCC(=O)NCC4C)co3)cc2c1 (configuration not stated) |  | 44.7 µM (active) | 
40 | COc1ccc(C(=O)NCCC2CCN(C(=O)Nc3cc(F)ccc3F)CC2)cc1 | -7.34% |  | 
41 | COCC1CN(C2CCC2)CC12CCN(C(=O)CCc1ccccc1)CC2 (configuration not stated) |  | 31.6 µM (active) | 
42 | CC1(C(=O)N2CCN(Cc3ccccc3)CC2)CCOCC1 | -6.51% [at 172 µM] |  | 
43 | CN(C)c1ccc(C(=O)N2CCN3C(=O)N(Cc4ccccc4)C(=O)[C@H]3C2)cc1 | -26.6% [at 172 µM] |  | 
44 | Cc1cccc(CC(=O)N2CCC(c3n[nH]c(=O)n3-c3ccccc3)CC2)c1 | 2.17% |  | 
45 | COc1cccc(CC(=O)N[C@@H]2C[C@H](Cn3cc(C4CC4)nn3)[C@@H](O)[C@H]2O)c1 |  |  | inactive [at 172 µM]
46 | Cc1ccc(C)c2c(=O)cc(CN3CCN(CCn4cncn4)CC3)[nH]c12 | -24% |  | 
47 | CN(Cc1cccnc1)C1CN(C(=O)c2ccnn2C)C1 | -5.32% |  | 
48 | CN1C[C@@H](NC(=O)c2ccc(C(C)(C)C)cc2)C[C@H]1c1nc(-c2ccc3ccccc3c2)no1 |  | 22.4 µM (active) | 
49 | CCc1cccc(NC(=O)Cn2c(=O)c(-c3noc(CC)n3)c3n(c2=O)CCCC3)c1 | 1.18% |  | 
50 | COCCC1(NS(C)(=O)=O)CCN(C(=O)c2ccc(C#N)cc2)CC1 | 1.21% |  | 

Row | SMILES | activity change, negative = cytotoxicity | Potency | outcome
51 | CS(=O)(=O)N1CCCN(C(=O)Cc2cccc(F)c2)CCNC(=O)CC1c1ccccc1 (configuration not stated) | -0.201% |  | 
52 | O=C(NCc1cc2n(n1)CCCN(C1CCCCC1)C2)c1cccc(F)c1 | 0.948% |  | 
53 | COc1ccc(NC(=O)CCC2CCN(S(=O)(=O)c3ccc(C)cc3)CC2)cc1F | -5.83% |  | 
54 | CCc1cccc(NC(=O)N2[C@@H]3CC[C@H]2CC(NC(=O)c2ccc(F)cc2)C3)c1 (some centres not stated) |  | 39.8 µM (active) | 
55 | O=C(Cc1cccc(F)c1)Nc1cnc(-c2cccnc2)nc1 | -0.423% |  | 
56 | CCOc1ccccc1C(=O)N1CCC(Oc2ncccc2C(=O)N(C)C)C1 (configuration not stated) | -24% |  | 
57 | CCOc1ccccc1CN1CCCOCCNC(=O)CC1 | 4.71% |  | 
58 | Cn1ccc(C(=O)N2C[C@H]3CN(C4CCOCC4)C[C@@]3(C(=O)O)C2)n1 | -0.816% |  | 
59 | CC(C)CC(=O)NCC1Cn2cccc2CN1Cc1ccccc1 (configuration not stated) | -15.5% |  | 
60 | CC(=O)N1CCC(NC[C@@H]2C=C(C)[C@H](Cc3nc4ccccc4n3C)C[C@H]2C(C)C)CC1 | -23.7% |  | 
61 | O=C(c1ccccc1)N1CCN(C(=O)c2nc3cccnc3n(C3CC3)c2=O)CC1 |  |  | inactive
62 | COc1ccc(C(=O)N2CCCC(Cc3nc(C4CCOCC4)no3)C2)cc1 (configuration not stated) | -0.205% |  | 
63 | COc1ccc(-c2ccc(C(=O)N3CCN(C(=O)c4ccccc4OC)CC3)cc2)nn1 | 0.833% |  | 
64 | O=C(NCCCc1ccccc1)C1CCCN1c1nccc(Nc2ccccc2F)n1 (configuration not stated) |  | 44.7 µM (active) | 
65 | COCCNC(=O)N1CCc2nn(Cc3ccccc3)c(=O)n2CC1 | -1.17% |  | 
66 | Cc1cc(C)n(CC(=O)N2CCCC3(C2)Nc2cccnc2NC3=NC2CCCC2)n1 (configuration not stated) | -12.2% |  | 
67 | Cc1onc(-c2cnn(C)c2NCc2ccc(C#N)cc2)c1C(=O)N1CCN(C)CC1 | -6.43% [at 172 µM] |  | 
68 | O=C(NCc1ccc(Cl)nc1)c1cn2c(n1)CN([S+](=O)([O-])c1cccc(C(F)(F)F)c1)CC2 | -16.9% |  | 
69 | CN1CCN(C(=O)c2ccc3nnc(C(C)(C)C)n3c2)CC1 | 0.0478% [at 172 µM] |  | 
70 | CCOc1ccc2c(n1)CCN(C(=O)C(C)C)C2 | -20.1% |  | 
71 | Cc1noc(C)c1[S+](=O)([O-])N1CCCC(C(=O)N2CCC(c3ccccc3)CC2)C1 (configuration not stated) |  | 44.7 µM (active) | 
72 | O=C(CCn1ccn2nc3c(c2c1=O)CCCC3)Nc1ccc(F)cc1Cl | -2.23% |  | 
73 | CCn1ccc(C(=O)N2CCCC(c3noc(COC)n3)C2)n1 (configuration not stated) | 1.51% |  | 
74 | Cc1cnc(C(=O)N[C@@H]2CCC[C@@H]2C(=O)Nc2ccc3c(c2)OCCO3)cn1 | -7.64% |  | 
75 | COCc1nc2nccc(-c3ccccc3)n2n1 | 0.903% |  | 

Row | SMILES | activity change, negative = cytotoxicity | Potency | outcome
76 | COc1ccc(CNC(=O)N2CC3CN(C)CC(C2)O3)cc1 | -1.63% |  | 
77 | CCCCc1cc(C[C@H]2CNCC[C@H]2CC(=O)N2CCC(n3c(=O)[nH]c4ccccc43)CC2)no1 | 3.67% |  | 
78 | Cc1nn(-c2ccccc2)c2c1C(C)N(C1CN(C(=O)Nc3ccccc3)C1)C2=O (configuration not stated) | -21.4% |  | 
79 | COc1ccc(N2CC(COc3ccccc3)Oc3ncccc3[S+]2(=O)[O-])cc1 (configuration not stated) | -26% [at 57.5 µM] |  | 
80 | C#CCNC(=O)C1CCc2nnc(-c3ccccc3OC)n21 (configuration not stated) | -6.52% |  | 
81 | Cc1ccc(S(=O)(=O)Cc2noc([C@@H]3C[C@@H](O)CN3Cc3cccs3)n2)cc1 | -16.9% [at 172 µM] |  | 
82 | Cn1ncc2c(C(=O)N3CCN(c4ncccn4)CC3)cc(-c3ccc(C(F)(F)F)cc3)nc21 |  | 50.1 µM (active) | 
83 | C#CCNC(=O)CC[C@H]1CNC(=O)[C@@H]2[C@@H](CCN2Cc2ccc(N(C)C)cc2)N1C | -24.8% [at 172 µM] |  | 
84 | c1ccc2c(CN3CCC[C@H]3c3nc(-c4ccnc(N5CCOCC5)c4)no3)c[nH]c2c1 |  | 89.1 µM (active) | 
85 | Cc1noc(C)c1[S+](=O)([O-])N1CCC(C(=O)N2CCC(c3nc4ncccc4[nH]3)CC2)CC1 | 1.37% |  | 
86 | CN(C)CCNC(=O)c1nc2nc(-c3ccccc3)c(-c3cccc(F)c3)cc2n1C |  | 50.1 µM (active) | 
87 | O=C1CCN(S(=O)(=O)c2cccc(F)c2)CCCC(C(=O)NCc2ccccc2)CCN1 (configuration not stated) | -20.4% |  | 
88 | CCNC(=O)N1CCC(n2c(C)cnc2C2CC2)CC1 |  |  | inactive
89 | O=C(Cc1cccc(F)c1)N1CCCC(Cc2nncn2-c2ccccc2)C1 (configuration not stated) | -7.97% |  | 
90 | CC(C)NC(=O)C1CCc2nnc(CNC(=O)c3ccc(Cl)cc3Cl)n21 (configuration not stated) | -16.9% |  | 
91 | O=C(N1CCN(c2cc(-c3ccc(Cl)cc3)[nH]n2)CC1)C1(c2ccccc2)CC1 |  | 44.7 µM (active) | 
92 | CCNC(=O)[C@@H]1C[C@H](n2cc(CN(C)C(=O)OC)nn2)CN1 | 0.184% |  | 
93 | O=C1CC2(CCN(C(=O)c3ccccc3)C2)Nc2ccccc2N1 (configuration not stated) | -16% |  | 
94 | O=C1Nc2ccccc2CC12CCN(CC1CC1)C2 (configuration not stated) | -20.7% [at 172 µM] |  | 
95 | CC(C)N1C[C@H](O)C[C@H]1c1nnc2n1CCN(C(=O)c1ccccn1)CC2 | -14.3% |  | 
96 | O=C(N[C@H]1[C@H](O)[C@H](O)C[C@@H]1c1ccncc1)c1ccccn1 | -11.5% [at 172 µM] |  | 
97 | CC1=NS(=O)(=O)N(Cc2ccc(Cl)cc2)C=C1C(=O)O | -2.93% |  | 
